DT40 TDP1 CPT = DT40-hTDP1 cell growth loss with CPT; chicken DT40 Tdp1-/-;hTDP1 cells + 20 nM CPT, ATP luminescence, 48 h; Potency, µM (series often up to 46.2 µM), hits mostly inhibitors; 420,000 tested, 12% active; note: nearly all actives have a fitted effect of over 55% in size
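Chicken DT40 Tdp1-/- cells stably complemented with human TDP1 were seeded at 400 cells/well in medium containing 20 nM camptothecin, exposed to pin-transferred compounds, and grown at 37 °C for at least 48 hr. Viability was read as ATP luminescence.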
TDP1 inh = inhibitors of human tyrosyl-DNA phosphodiesterase TDP1; recombinant TDP1, AlphaScreen DNA substrate cleavage; Q9NUW8; 350,000 tested, 0.28% active; Potency, µM (highest dose often 130 µM), most hits filed as inhibitors; note: nearly all actives have a fitted effect of over 40% in size
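Steps: enzyme plus compound, 15 min RT; add biotin/phosphotyrosine-FITC oligonucleotide (15 nM final), react 5 min; add donor/acceptor beads (10 ug/ml final), 10 min; read AlphaScreen. Tdp1 at 1 nM final.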
RORgamma inh = blocks mouse ROR gamma transcriptional activity | Potency, µM (doses to about 53.6 µM), usual class: inhibitors | P51450 | Drosophila S2 Gal4-RORgamma UAS-luciferase reporter, 20 h | 310,000 tested, 5.4% active; note: nearly all actives have a fitted effect of over 60% in size
Target sequence (P51450 whole entry, looked up, the tested form may be a part): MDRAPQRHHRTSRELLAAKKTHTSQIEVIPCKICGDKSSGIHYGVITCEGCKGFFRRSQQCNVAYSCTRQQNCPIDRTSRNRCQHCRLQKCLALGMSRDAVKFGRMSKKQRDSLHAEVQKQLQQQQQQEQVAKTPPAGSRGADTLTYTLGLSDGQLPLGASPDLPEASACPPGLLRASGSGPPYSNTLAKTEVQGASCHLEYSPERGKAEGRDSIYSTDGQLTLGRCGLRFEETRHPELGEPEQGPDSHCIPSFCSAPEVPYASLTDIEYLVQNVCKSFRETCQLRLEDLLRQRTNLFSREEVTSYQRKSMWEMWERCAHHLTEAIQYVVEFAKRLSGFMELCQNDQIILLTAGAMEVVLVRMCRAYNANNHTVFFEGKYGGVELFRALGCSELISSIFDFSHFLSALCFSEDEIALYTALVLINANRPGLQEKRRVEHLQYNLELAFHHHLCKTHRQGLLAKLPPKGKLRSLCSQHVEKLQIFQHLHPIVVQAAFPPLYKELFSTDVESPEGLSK
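A Gal4/UAS one-hybrid system in insect cells: metallothionein-promoter Gal4–ROR gamma fusion plus Photinus luciferase reporter. Copper sulfate 700 uM final, 20 hr ambient incubation, luminescent detection after 10 min with reagent.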
TDP1 cell noCPT = qHTS for Inhibitors of human tyrosyl-DNA phosphodiesterase 1 (TDP1): qHTS in cells in absence of CPT; DT40 Tdp1-/- hTDP1 cells, no CPT, ATP luminescence, 48 h; 420,000 tested, 15% active; AID 686978, 2013; Potency, µM (titrated, usually from 46.2 µM), most hits filed as inhibitors; note: nearly all actives have a fitted effect of over 55% in size
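Growth kinetics read by CellTiter-Glo luminescence after ≥48 hr at 37 °C. Cells: DT40 Tdp1-/- stably carrying human TDP1, 400 per well, compound exposure in the absence of CPT (DMSO vehicle).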
Gal4-VP16 FLuc = Gal4-VP16 reporter inhibition counter-screen; Drosophila S2 Gal4-VP16 UAS-luciferase, luminescence, 20 h; Potency, µM (highest dose often 53.6 µM), most hits filed as inhibitors; 310,000 tested, 3.5% active;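 note: Gal4-VP16 expression switched on by copper sulfate through the metallothionein promoter; nearly all actives have a fitted effect of over 50% in size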
A number is an active result; n = inactive; u = inconclusive; x = no result shown; [ ] = dose if it differs, or a comment. This is a sample that favours compounds with a hit; in the whole collection about 19% have one here. Calls come from the whole dose curve; as a rule, active = well fitted curve in the direction sought with a large enough effect; inconclusive = small, poorly fitted or top-dose-only effect, or another doubt; inactive = no such curve, though single readings can be large; an effect the other way counts as inactive or inconclusive.

SMILES | DT40 TDP1 CPT | TDP1 inh | RORgamma inh | TDP1 cell noCPT | Gal4-VP16 FLuc
COc1cccc(NC(=O)CSc2nc3ccccc3cc2Cc2ccccc2)c1 | u | n | u | u | n
CCCn1c(NC(=O)CCNC(=O)c2ccccc2Cl)nc2ccccc21 | u | n | x | u | x
C[C@@H](CSc1ccc(Br)cc1)CN1CC[C@H](O)CCC1=O | 13µM | n | x | 13µM | x
O=C(NCc1ccccc1CN1CCCC1)c1cc2ccccc2o1 | n | n | x | n | x
CCOC(=O)c1cc(-c2ccc(C)cc2)n(CCC(=O)Nc2ccc(OC)c(OC)c2)c1C | u | n | x | 18µM | x
Cc1cc(-c2nnc3n2N=C(c2ccccc2Br)CS3)n[nH]1 | n | n | n | u | n
O=S(=O)(c1ccccc1F)N1CCN(Cc2cc3c(cc2O)OCO3)CC1 | n | n | x | n | x
CCOC(=O)C(NC(=O)N1CCCCC1)(c1ccccc1)C(F)(F)F (stereo not given) | u | n | n | n | n
CCCCn1c(NC(=O)c2ccccc2)nc2ccccc21 | u | n | 1.1µM | u | 2.2µM
CCOC(=O)c1c(C)oc2ccc(N(C(=O)c3ccncc3)S(=O)(=O)c3ccc(Br)cc3)cc12 | x | n | x | x | x
CCC1CN(C(=O)N2CCC(C(=O)N(C)Cc3ccccc3)CC2)c2ccccc2O1 (stereo not given) | u | n | x | 15µM | x
Cc1ccc(C)c(OCC(=O)Nc2ccc3c(c2)OCO3)c1C | u | n | n | 18µM | n
CC(C)NC(=O)N1CC2(CCN(C(=O)c3cccn3C)CC2)C1 | n | x | n | n | n
COc1ccc(Cl)cc1NC(=O)NCC1CCN(C(=O)OC(C)(C)C)CC1 | n | n | n | n | n
O=C(c1ccco1)N1CCN(c2ccc([N+](=O)[O-])cc2F)CC1 | u | n | n | n | u
CCC1=NN(C(=O)c2ccc(Cl)cc2)C(O)(c2ccccc2)C1 (stereo not given) | 23µM | n | u | u | 10µM
CCCCNC(=O)Nc1nc2ccc(CC)cc2s1 | u | n | n | u | n
COc1ccc(C(=O)c2ccc(Cl)cc2)c2ccccc12 | u | n | n | u | n
COc1ccc(C(c2nnnn2Cc2ccccc2)N2CCN(C(=O)c3ccco3)CC2)cc1 (stereo not given) | n | n | u | u | n
Cc1cccc(NC(=O)N2CCN(C(=O)c3nsc4ccccc34)CC2)c1C | n | n | x | u | x
CC(C)C(=O)N1CCN(c2ccccc2NC(=O)c2cc([N+](=O)[O-])ccc2N2CCOCC2)CC1 | u | n | n | 13µM | n
Cc1ccccc1OCC(=O)NCCN1CCCC1 | n | n | n | n | n
CCOC(=O)[C@@H]1[C@H]2COc3cc(OC)ccc3[C@@H]2N2C(=O)N(c3ccc(Br)cc3)C(=O)[C@@]12C | u | x | 7.9µM | u | n
COc1ccc(-c2nn(-c3ccccc3)cc2/C=C/C(=O)OCC(=O)Nc2ccccc2C#N)cc1 | 7.3µM | n | n | 23µM | n
Cc1ccc(-c2sc(-c3ccccc3)nc2CC(=O)Nc2ccccc2F)cc1 | n | n | u | u | 5.01µM
SMILES | DT40 TDP1 CPT | TDP1 inh | RORgamma inh | TDP1 cell noCPT | Gal4-VP16 FLuc
O=C(N/N=C/c1ccco1)c1ccc(OCc2ccccc2)cc1 | n | n | n | n | n
Nc1ccccc1Nc1cc(-c2ccccc2)nn1-c1cccc(Cl)c1 | n | n | n | u | n
O=C(N/N=C/c1cccnc1)NC12CC3CC(CC(C3)C1)C2 | n | n | n | u | n
CC(C)(C)c1ccc(C(=O)C2CCCN(C(=O)C3CCOCC3)C2)cc1 (stereo not given) | u | n | n | 16.4µM | n
COc1ccc(CC(=O)Nc2nnc(C(C)(C)C)s2)cc1OC | u | n | u | 16µM | n
O=C(N/N=C/c1c[nH]c2ccccc12)c1[nH]c2ccc(Br)cc2c1-c1ccccc1 | 5.8µM | n | 16µM | 3.7µM | u
CC(C)NC(=O)N(C)C[C@H]1OCCCC[C@@H](C)Oc2ccc(NC(=O)C3CCCCC3)cc2C(=O)N([C@H](C)CO)C[C@@H]1C | u | x | x | 12µM | x
COc1ccc(CN(C(=O)c2ccco2)C2CCS(=O)(=O)C2)cc1 (stereo not given) | n | n | n | n | n
CCSc1nc2ccccc2n1CC(=O)N1CCOCC1 | n | n | n | n | n
Cc1cccc(N2CCN(C(=O)c3cc(C)oc3C)CC2C)c1 (stereo not given) | u | n | n | 16µM | n
O=C(NCC1CCCO1)c1nn2c(c1Cl)NC(c1ccc(F)cc1)CC2C(F)(F)F (stereo not given) | 16.4µM | n | n | u | n
COc1cc(NC(=S)N2CCN(C)CC2)cc(OC)c1 | n | x | n | n | n
COc1ccc(N2CCN(C(=O)C3CCC(Cn4c(=S)[nH]c5ccccc5c4=O)CC3)CC2)cc1 (stereo not given) | 14.6µM | n | 3.55µM | 23.1µM | 7.08µM
CC(C)N1CCc2c(sc(NC(=S)NC(=O)c3ccccc3)c2C#N)C1 | n | n | u | u | u
CCn1c(N2CCN(S(=O)(=O)c3ccc(OC)cc3)CC2)nc2ccccc21 | u | x | u | u | n
COc1cccc(CSc2nc3n(n2)C(c2cccnc2)C(C(=O)Nc2ccccc2C)=C(C)N3)c1 (stereo not given) | n | n | x | n | x
COc1ccc(C(=O)N2CCC(n3nnc4cc(F)ccc43)CC2)cc1OC | n | n | n | n | n
COc1ccccc1CNc1ncncc1-c1ccccc1C | n | 32µM | n | n | n
Cc1ccc(-c2cnc(N)n2C)cc1C | u | n | 20µM | u | u
COc1cc(/C=C(\NC(C)=O)C(=O)O)cc(OC)c1OC | n | n | n | n | n
Cc1cccc(OCC(=O)Nc2ccc3c(c2)OCO3)c1C | n | n | u | u | n
Cc1c(C(=O)NCc2ccccc2C(F)(F)F)sc(=O)n1Cc1ccccc1C#N | n | x | x | n | x
O=c1[nH]c(N/N=C\c2ccc3c(c2)OCO3)nc2ccccc12 | u | n | u | 23µM | u
